Our source for the log2 fold change values is the supplement of paper PMC10849652.

Of roughly 7,900 targets only a part is listed; those with a hit were picked by preference. About 0.6% of all pairs of compound and target were hits.

Chain of UniProt O43861 (O43861 whole entry, looked up): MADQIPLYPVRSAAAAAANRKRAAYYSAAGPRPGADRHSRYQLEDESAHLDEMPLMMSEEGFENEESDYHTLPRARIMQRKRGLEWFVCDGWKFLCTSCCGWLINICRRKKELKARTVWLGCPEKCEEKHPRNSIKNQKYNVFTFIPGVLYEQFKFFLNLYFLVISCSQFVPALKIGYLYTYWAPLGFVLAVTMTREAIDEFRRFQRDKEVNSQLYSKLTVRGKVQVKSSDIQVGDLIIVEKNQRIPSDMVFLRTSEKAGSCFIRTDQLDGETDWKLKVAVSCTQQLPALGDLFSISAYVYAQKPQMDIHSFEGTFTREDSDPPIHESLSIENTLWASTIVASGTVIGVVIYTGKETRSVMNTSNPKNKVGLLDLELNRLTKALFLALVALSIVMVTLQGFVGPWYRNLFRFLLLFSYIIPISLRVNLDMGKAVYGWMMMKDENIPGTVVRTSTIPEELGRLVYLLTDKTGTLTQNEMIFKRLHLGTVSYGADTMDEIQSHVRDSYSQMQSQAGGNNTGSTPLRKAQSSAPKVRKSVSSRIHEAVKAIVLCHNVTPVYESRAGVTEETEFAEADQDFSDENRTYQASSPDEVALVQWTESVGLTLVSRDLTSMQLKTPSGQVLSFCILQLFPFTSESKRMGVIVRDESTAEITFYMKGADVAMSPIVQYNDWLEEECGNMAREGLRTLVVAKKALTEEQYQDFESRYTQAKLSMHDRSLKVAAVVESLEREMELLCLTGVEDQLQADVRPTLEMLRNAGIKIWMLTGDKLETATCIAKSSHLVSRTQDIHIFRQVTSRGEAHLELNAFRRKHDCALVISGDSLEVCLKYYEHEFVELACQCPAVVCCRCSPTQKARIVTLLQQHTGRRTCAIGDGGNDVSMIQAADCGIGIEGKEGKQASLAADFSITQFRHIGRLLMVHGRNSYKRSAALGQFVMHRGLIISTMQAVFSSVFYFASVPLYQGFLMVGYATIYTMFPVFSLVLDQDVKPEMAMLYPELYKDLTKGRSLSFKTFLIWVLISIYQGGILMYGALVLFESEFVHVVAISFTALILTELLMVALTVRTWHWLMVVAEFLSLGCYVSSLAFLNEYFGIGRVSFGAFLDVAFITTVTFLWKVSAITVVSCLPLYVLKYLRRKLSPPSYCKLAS
Chain of UniProt O14981 (O14981 whole entry, looked up): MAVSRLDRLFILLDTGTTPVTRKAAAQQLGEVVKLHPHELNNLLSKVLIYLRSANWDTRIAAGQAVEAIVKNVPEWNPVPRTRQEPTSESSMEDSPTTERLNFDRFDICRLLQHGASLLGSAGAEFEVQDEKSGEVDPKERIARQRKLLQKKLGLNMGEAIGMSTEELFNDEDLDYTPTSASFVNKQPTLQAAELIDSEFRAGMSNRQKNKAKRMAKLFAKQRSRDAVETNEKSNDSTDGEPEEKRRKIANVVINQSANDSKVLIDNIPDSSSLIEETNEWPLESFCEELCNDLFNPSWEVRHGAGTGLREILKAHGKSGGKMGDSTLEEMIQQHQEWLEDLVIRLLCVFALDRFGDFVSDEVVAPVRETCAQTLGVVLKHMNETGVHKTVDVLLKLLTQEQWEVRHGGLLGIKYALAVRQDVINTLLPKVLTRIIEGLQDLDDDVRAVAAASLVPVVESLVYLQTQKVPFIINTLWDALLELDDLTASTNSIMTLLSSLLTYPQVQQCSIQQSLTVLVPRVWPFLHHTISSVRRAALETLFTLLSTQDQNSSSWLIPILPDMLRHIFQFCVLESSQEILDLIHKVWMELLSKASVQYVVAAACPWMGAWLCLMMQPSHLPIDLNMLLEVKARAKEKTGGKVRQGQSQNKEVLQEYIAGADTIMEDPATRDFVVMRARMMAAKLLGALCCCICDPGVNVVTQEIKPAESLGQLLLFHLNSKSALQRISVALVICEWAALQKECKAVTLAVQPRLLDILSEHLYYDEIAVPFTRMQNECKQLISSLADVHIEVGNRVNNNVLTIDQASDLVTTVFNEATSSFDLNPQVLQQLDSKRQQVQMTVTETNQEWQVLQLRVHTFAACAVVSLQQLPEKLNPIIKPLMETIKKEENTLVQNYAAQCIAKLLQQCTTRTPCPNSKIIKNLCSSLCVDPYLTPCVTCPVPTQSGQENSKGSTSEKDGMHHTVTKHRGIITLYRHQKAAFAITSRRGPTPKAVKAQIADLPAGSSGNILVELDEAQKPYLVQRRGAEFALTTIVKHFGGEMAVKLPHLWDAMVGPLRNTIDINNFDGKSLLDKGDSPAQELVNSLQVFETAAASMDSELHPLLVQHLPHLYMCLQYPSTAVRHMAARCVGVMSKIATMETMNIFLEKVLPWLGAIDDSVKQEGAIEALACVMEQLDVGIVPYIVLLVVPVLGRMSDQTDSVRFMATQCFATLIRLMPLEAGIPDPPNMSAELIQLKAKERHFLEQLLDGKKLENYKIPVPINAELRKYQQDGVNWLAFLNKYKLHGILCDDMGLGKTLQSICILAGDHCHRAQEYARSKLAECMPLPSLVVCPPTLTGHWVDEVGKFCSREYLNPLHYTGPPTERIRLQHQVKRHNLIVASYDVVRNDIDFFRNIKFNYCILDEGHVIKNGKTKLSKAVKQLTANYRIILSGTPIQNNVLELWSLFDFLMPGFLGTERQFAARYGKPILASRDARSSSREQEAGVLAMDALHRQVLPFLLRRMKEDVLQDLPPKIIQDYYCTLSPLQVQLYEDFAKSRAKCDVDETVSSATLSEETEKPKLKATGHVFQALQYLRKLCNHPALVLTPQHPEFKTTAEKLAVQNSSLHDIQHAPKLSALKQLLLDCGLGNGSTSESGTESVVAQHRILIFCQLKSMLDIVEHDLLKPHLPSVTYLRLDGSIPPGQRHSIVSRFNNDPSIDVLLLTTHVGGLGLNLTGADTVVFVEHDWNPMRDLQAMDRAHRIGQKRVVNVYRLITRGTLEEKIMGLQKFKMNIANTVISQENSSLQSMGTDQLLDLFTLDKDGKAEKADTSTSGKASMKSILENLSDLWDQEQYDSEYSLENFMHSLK
Chain of UniProt Q9Y4P1 (Q9Y4P1 whole entry, looked up): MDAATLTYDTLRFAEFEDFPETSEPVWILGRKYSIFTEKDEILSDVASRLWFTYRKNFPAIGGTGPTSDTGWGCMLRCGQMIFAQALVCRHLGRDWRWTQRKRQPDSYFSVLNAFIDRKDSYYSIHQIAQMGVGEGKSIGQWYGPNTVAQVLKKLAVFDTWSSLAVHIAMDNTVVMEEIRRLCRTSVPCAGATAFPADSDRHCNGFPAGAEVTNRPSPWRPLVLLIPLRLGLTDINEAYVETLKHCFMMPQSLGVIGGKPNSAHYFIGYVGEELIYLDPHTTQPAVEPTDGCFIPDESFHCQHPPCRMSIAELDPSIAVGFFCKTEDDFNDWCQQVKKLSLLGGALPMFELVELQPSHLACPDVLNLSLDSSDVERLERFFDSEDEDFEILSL
Chain of UniProt P98196 (P98196 whole entry, looked up): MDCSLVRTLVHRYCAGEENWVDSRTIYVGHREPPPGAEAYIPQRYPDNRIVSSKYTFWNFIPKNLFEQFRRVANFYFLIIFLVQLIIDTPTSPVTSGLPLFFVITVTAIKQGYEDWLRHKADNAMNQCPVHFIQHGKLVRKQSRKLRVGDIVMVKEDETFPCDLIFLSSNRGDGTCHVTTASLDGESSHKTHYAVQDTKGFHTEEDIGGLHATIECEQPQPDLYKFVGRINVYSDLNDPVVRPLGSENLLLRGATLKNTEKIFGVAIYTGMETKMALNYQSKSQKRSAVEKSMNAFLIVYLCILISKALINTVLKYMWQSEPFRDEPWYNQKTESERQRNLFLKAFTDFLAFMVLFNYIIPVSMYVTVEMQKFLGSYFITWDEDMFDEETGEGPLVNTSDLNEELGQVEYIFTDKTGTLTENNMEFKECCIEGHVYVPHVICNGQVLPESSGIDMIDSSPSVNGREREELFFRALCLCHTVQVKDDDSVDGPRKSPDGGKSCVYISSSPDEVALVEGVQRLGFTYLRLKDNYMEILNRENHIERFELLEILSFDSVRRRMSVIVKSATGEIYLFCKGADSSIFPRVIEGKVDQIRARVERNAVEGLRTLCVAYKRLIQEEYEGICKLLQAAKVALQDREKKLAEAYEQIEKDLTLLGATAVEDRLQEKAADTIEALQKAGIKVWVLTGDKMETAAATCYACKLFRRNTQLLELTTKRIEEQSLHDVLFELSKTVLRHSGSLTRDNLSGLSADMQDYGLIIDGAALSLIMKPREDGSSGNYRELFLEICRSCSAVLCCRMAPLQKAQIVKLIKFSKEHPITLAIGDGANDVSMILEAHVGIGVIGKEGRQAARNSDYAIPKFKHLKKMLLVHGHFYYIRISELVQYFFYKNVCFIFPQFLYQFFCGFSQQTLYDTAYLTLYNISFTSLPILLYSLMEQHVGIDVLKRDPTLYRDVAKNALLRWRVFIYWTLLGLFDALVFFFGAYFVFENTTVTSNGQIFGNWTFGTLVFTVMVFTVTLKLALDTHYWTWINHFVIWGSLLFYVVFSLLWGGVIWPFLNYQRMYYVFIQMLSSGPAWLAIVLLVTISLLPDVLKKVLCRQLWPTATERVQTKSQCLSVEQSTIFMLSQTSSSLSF
Chain of UniProt Q9UII2 (Q9UII2 whole entry, looked up): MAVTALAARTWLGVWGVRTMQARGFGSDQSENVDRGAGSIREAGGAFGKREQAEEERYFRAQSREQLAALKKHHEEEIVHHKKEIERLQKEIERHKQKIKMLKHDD
Chain of UniProt Q96F25 (Q96F25 whole entry, looked up): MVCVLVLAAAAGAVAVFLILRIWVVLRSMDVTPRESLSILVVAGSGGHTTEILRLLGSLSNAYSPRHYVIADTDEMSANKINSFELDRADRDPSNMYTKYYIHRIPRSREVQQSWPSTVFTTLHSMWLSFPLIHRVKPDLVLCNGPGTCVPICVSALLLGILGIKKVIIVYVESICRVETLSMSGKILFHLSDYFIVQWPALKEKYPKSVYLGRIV
Chain of UniProt Q9Y2Y0 (Q9Y2Y0 whole entry, looked up): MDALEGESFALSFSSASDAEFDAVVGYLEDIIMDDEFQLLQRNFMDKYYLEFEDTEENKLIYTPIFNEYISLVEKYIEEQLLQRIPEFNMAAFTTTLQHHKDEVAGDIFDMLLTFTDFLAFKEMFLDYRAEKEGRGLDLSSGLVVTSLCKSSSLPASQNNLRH

Compound in this experiment: CC1=C2C(=CC=C1)N=C(N(C2=O)C3=CC=CC=C3C)CN4C=NC5=C(N=CN=C54)N
The experiment is described as follows: log2 fold change, soluble protein after heating vs DMSO (PISA); higher = thermal stabilisation; K562 cells, 10 uM, 30 min; active = over 0.2 and 3.5 SD of the protein, either way, in both replicates (recomputed). In short, it runs like this:
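K562 cells (2×10^6 cells/mL) were treated with 10 μM compound for 30 min, and aliquots were heated for 3 min over 48°C-58°C. Pooled aliquots were extracted in PBS with 0.5% NP-40 at 4°C, and the supernatant after 21,000xg for 90 min was measured by TMTpro 16plex LC-MS/MS with channel sums equalised. Reported thermal stability, relative to control samples and from duplicates, is a log2 fold change.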
As to ARL6IP4 (UniProt Q66PJ3), the log2 fold change is 0.009 (inactive).

Take ATP7B (UniProt P35670): the log2 fold change was 0.014 (inactive).

As for B4GALT1 (UniProt P15291), the log2 fold change is -0.065 (inactive). The value for ARL2BP (UniProt Q9Y2Y0) was 0.14 (inactive); that for ASS1 (UniProt P00966) was 0.032 (inactive). Next, ATAD1 (UniProt Q8NBU5): 0.063 (inactive). Next, ACAP2 (UniProt Q15057): 0.132 (inactive); ATG4B isoform 2 (UniProt Q9Y4P1): 0.166 (inactive); ATL2 (UniProt Q8NHH9): 0.091 (inactive). ATP6V1H (UniProt Q9UI12): the log2 fold change is 0.029 (inactive). The value for AGPAT5 (UniProt Q9NUQ2) was 0.007 (inactive); that for ABHD16A (UniProt O95870) was 0.026 (inactive); that for BTAF1 (UniProt O14981) was 0.124 (inactive). The value for ARHGAP1 (UniProt Q07960) was 0.047 (inactive).

Take ATP9B (UniProt O43861): the log2 fold change is 0.055 (inactive). Next, ATP5IF1 (UniProt Q9UII2): -0.031 (inactive). Next, ARMC10 (UniProt Q8N2F6): -0.006 (inactive); ANAPC2 (UniProt Q9UJX6): -0.005 (inactive); ATP11A (UniProt P98196): 0.085 (inactive).

For the target ALG14 (UniProt Q96F25), the log2 fold change was 0.241 (inactive).

On to ACP1 isoform 2 (UniProt P24666), for which the log2 fold change is 0.004 (inactive). Next, ACIN1 (UniProt Q9UKV3): 0.038 (inactive); ALDH1B1 (UniProt P30837): 0.013 (inactive).
